Screening results from PubChem BioAssay.
PMP22 txn prim: Cell-based coincidence reporter assay to measure PMP22 gene transcription in S16 Pmp22-F2sN cells - Primary screen; S16 Pmp22-F2sN Schwann cells, FLuc/NLuc coincidence luminescence, 24 h; Potency, µM (series often up to 57.5 µM), inactives show at the highest dose activity change, negative = inhibition, hits mostly inhibitors; actives 2% (n = 43,000); AID 1508649, 2021; active means clear falling dose curves in both reporters; inconclusive means both reporters move, but less clearly or upward; inactive means either reporter flat; the % is the NLuc reporter signal; further: potency means the concentration at half of the fitted maximal effect; on the % scale 0 is the no-effect control and ±100 the full control effect
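S16(c9) Schwann cells with FLuc/NLuc coincidence reporter in the Pmp22 3' UTR; compounds pin-transferred, 24 h at 37C. Dual-luciferase read: FLuc first, then NLuc after Stop&Glo, each 10 min at room temperature.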
S16 viability: Cell viability qHTS assay in S16 Pmp22-F2sN cells | S16 Pmp22-F2sN Schwann cells viability, CellTiter-Glo, 24 h | Potency, µM (series often up to 57.5 µM), for the others: top-dose activity change, negative = cytotoxicity, most hits filed as cytotoxic | actives 0.48% (n = 43,000); further: potency means the concentration at half of the fitted maximal effect; on the % scale 0 is the no-effect control and ±100 the full control effect; nearly all actives have a fitted effect of over 65% in size
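Used to flag compounds lowering reporter output through toxicity, this quantitative HTS measures ATP-based CellTiter-Glo luminescence in S16 Pmp22-F2sN Schwann cells after 24 h compound exposure at 37C.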
pS6 MEF inh: Acumen qHTS Assay for Inhibitors of the mTORC1 Signaling Pathway in MEF (Tsc2-/-, p53-/-) Cells: Sytravon; Tsc2-/- p53-/- MEF, phospho-rpS6 immunofluorescence/PI, 24 h; Potency, µM (doses to about 38.3 µM), for the others: top-dose activity change, negative = inhibition, most hits filed as inhibitors; actives 0.78% (n = 44,000); AID 493208, 2011;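 further: potency means the concentration at half of the fitted maximal effect; plate controls were DMSO for no effect and rapamycin for full effect; nearly all actives have a fitted effect of over 50% in size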
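Tsc2-/-, p53-/- mouse embryonic fibroblasts (empty-vector line) exposed to compound 24 hrs at 37 C, fixed, immunostained for phospho-rpS6 and counterstained with propidium iodide. Acumen laser scanning gives % positive cells from Alexa 488/PI ratio, thresholded using 7.5 nM rapamycin; PI count gives viability.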
p53null 32C tox: qHTS Screen for Compounds that Selectively Target Cancer Cells with p53 Mutations: Cytotoxicity of p53 Null Cells at the Permissive Temperature; AID 903, 2007; Potency, µM (doses to about 46.1 µM), for inactives: at the highest dose activity change, negative = cytotoxicity, hits mostly cytotoxic; H1299-neo p53 null cells, ATP luminescence, 24 h, 32C; actives 0.62% (n = 55,000);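 further: potency means the concentration at half of the fitted maximal effect; 0% = DMSO only and -100% = full killing by 100 µM tamoxifen; nearly all actives have a fitted effect of over 55% in size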
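Luminescent ATP readout gave cell viability of p53-null H1299-neo cells after a 24 h compound exposure at the permissive 32C. Titrations ran up to 46 uM, and AC50s were fitted with the standard Hill equation.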
SKOV3 invasion: Primary qHTS assay for Inhibitors of ovarian cancer metastasis using an organotypic tumor microenvironment (TME) model; SKOV3ip1-GFP adhesion/invasion on 3D omental model, fluorescence; Potency, µM (titrated, usually from 45.8 µM), for inactives: at the top dose activity change, negative = inhibition, most hits filed as inhibitors; actives 0.1% (n = 46,000); AID 1963576, 2024;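 further: potency means the concentration at half of the fitted maximal effect; plate controls were DMSO wells for no effect and tomatine positive control wells for full effect; nearly all actives have a fitted effect of over 65% in size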
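Primary human omental fibroblast/mesothelial 3D culture pre-formed 48 h. SKOV3ip1-GFP cells added with compounds (0.36-46 umol/L), incubated 2 h RT/16 h 37 C, fixed; GFP cells quantified at 488/509 nm.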
p53null 39C tox: qHTS Screen for Compounds that Selectively Target Cancer Cells with p53 Mutations: Cytotoxicity of p53 Null Cells at the Nonpermissive Temperature; H1299 p53-null (neo) cells, 39C, ATPlite viability, 24 h; Potency, µM (doses to about 46.1 µM), for the others: at the top dose activity, negative = cell killing, hits mostly cytotoxic; actives 0.97% (n = 55,000);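 further: potency means the concentration at half of the fitted maximal effect; 0% = DMSO only and -100% = full killing by 100 µM tamoxifen; nearly all actives have a fitted effect of over 50% in size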
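H1299 lung cancer cells, p53-null (H1299-neo) or expressing p53 A138V (H1299-p53A138V), were plated overnight at 37C, then exposed to compounds at up to 46 uM for 24 hr at 39C. Viability was read by ATP-based luminescence.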
NLuc sat counter: Biochemical NLuc saturation counterscreen for small molecule modulators of PMP22 gene expression - Nano-Glo assay; shares compounds with PMP22 txn prim; Secreted NLuc enzyme (filtered S16 cell medium), Nano-Glo luminescence; Potency, µM (titrated, usually from 57.5 µM), inactives show at the top dose activity change, negative = inhibition, most hits filed as inhibitors; actives 4% (n = 690); AID 1508638, 2021; further: potency means the concentration at half of the fitted maximal effect; on the % scale 0 is the no-effect control and ±100 the full control effect
NLuc Km counter: Biochemical coelenterazine-based NLuc counterscreen for small molecule modulators of PMP22 gene expression - Km assay | actives 5% (n = 690) | shares compounds with PMP22 txn prim | Potency, µM (highest dose often 57.5 µM), for the others: at the top dose activity change, negative = inhibition, actives largely listed as inhibitors | secreted NLuc enzyme, coelenterazine luminescence, Km conditions; further: potency means the concentration at half of the fitted maximal effect; on the % scale 0 is the no-effect control and ±100 the full control effect
FLuc ctr PMP22: Biochemical FLuc counterscreen for small molecule modulators of PMP22 gene expression; 690 tested, under 10 active; shares compounds with PMP22 txn prim; Potency, µM (doses to about 57.5 µM), for inactives: top-dose activity, negative = inhibition, most hits filed as inhibitors; AID 1508640, 2021; purified P. pyralis FLuc, luminescence, 10 min; further: % of control where 0% means no effect
Target sequence (P08659 whole entry, looked up): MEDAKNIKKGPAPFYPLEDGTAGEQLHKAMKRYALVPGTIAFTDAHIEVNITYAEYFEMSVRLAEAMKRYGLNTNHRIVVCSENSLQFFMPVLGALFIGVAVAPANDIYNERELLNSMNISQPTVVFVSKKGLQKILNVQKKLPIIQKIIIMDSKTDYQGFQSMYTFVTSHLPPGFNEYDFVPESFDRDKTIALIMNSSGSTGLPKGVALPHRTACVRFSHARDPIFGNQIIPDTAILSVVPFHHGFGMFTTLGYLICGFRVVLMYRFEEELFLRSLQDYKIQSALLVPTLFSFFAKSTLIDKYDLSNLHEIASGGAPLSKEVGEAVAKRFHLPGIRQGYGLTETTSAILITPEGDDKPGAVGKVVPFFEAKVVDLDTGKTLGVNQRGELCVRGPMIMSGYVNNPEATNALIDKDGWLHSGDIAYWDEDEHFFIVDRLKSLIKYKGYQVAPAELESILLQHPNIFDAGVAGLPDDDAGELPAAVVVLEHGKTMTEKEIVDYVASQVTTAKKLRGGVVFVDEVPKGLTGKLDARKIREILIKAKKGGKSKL
S16 F2sN tox cnf: Cell viability qHTS assay in S16 Pmp22-F2sN cells - Confirmatory screen; actives 7% (n = 690); S16 Schwann cells viability, CellTiter-Glo ATP luminescence, 24 h; Potency, µM (highest dose often 57.5 µM), for inactives: at the top dose activity change, negative = viability loss, actives largely listed as cytotoxic; AID 1508641, 2021; shares compounds with PMP22 txn prim; further: potency means the concentration at half of the fitted maximal effect; on the % scale 0 is the no-effect control and ±100 the full control effect
PMP22 txn conf: Cell-based coincidence reporter assay to measure PMP22 gene transcription in S16 Pmp22-F2sN cells - Confirmatory screen. shares compounds with PMP22 txn prim. S16 Schwann cells Pmp22-F2sN, dual luciferase, 24 h. Potency, µM (top dose mostly 57.5 µM), without a hit: at the top dose activity change, negative = inhibition, actives largely listed as inhibitors. actives 22% (n = 690). AID 1508646, 2021; active means clear falling dose curves in both reporters; inconclusive means both reporters move, but less clearly or upward; inactive means either reporter flat; the % is the FLuc reporter signal; further: potency means the concentration at half of the fitted maximal effect
* = called active by the depositor; i = inactive; ? = inconclusive; · = no result shown. The list is not random: actives were taken first. Their share in the collection is about 3%. Unless noted, the call rests on the fitted dose curve; in most records, active means well fitted curve in the direction sought with a large enough effect; inconclusive means small, poorly fitted or top-dose-only effect, or another doubt; inactive means no such curve, though single readings can be large; an effect the other way counts as inactive or inconclusive.

SMILES	PMP22 txn prim	S16 viability	pS6 MEF inh	p53null 32C tox	SKOV3 invasion	p53null 39C tox	NLuc sat counter	NLuc Km counter	FLuc ctr PMP22	S16 F2sN tox cnf	PMP22 txn conf
CCN1CCOC(=O)C1CC(=O)Nc1cc(Cl)ccc1OC (configuration not stated)	19µM*	?	?	·	i	·	-8%	0%	4%	7%	?
O=S(=O)(c1ccc(Cl)cc1)N1CCC(c2ccncc2)CC1	5%	11%	-1%	-2%	4%	9%	·	·	·	·	·
CCOc1ccc(C2CC(=O)c3c([nH]c(C(=O)OC4CCC(C)CC4)c3C)C2)cc1 (configuration not stated)	-7%	4%	-13%	-8%	25%	10%	·	·	·	·	·
CCN(CC)C(=O)c1ccc(S(=O)(=O)N2CCC(c3nc4ccccc4s3)CC2)cc1	·	·	·	-3%	·	-1%	·	·	·	·	·
COc1cccc(CNC(=O)c2cc3c(=O)n(C)c4ccccc4c3n2C)c1	13µM*	14%	2%	-4%	-13%	-26%	-9%	-2%	5%	-14%	?
CCc1cnn2c(NCc3ccc[n+]([O-])c3)cc(N3CCCC[C@@H]3CCO)nc12	·	·	·	·	-2%	·	·	·	·	·	·
CCOC(=O)COc1ccc(C)cc1C(=O)c1ccn2nc(-c3ccc(F)cc3)cc2n1	18µM*	24%	-2%	·	i	·	-10%	?	6%	11%	?
O=C(Nc1ccc2nn(-c3ccccc3)nc2c1)c1ccco1	·	·	·	-25%	·	-29%	·	·	·	·	·
CSc1ccc(CCNC(=O)c2c(C)nn(-c3ccc(F)cc3)c2-n2cccc2)cc1	15µM*	-13%	0%	32%	6%	93%	-13%	4%	-12%	-15%	?
